# Measurements reported in PubChem BioAssay AID624037 (The Scripps Research Institute Molecular Screening Center, 2012).
# Screen size: about 360,000 compounds; about 700 (0.19%) were called active.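 The calls were made as follows: active = activation above the run's mean over test compounds plus 3 SD (cut at about 23% in these data); inactive = the rest.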 This excerpt belongs to a sample that is enriched for actives.
# Target: Muscarinic acetylcholine receptor M5 (Homo sapiens) (UniProt P08912)
# Assay: CHRM5 activators raising intracellular calcium – CHO-K1 cells, Fluo-8 calcium fluorescence, primary screen (AID 624037);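 also: signal is peak over basal fluorescence ratio across the kinetic read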
# Details: CHO-K1 hM5 cells, at 3 µM, stronger effect = higher value, 0% DMSO wells, 100% maximal acetylcholine response
# Muscarinic acetylcholine receptor M5 (Homo sapiens), sequence (P08912 whole entry, looked up): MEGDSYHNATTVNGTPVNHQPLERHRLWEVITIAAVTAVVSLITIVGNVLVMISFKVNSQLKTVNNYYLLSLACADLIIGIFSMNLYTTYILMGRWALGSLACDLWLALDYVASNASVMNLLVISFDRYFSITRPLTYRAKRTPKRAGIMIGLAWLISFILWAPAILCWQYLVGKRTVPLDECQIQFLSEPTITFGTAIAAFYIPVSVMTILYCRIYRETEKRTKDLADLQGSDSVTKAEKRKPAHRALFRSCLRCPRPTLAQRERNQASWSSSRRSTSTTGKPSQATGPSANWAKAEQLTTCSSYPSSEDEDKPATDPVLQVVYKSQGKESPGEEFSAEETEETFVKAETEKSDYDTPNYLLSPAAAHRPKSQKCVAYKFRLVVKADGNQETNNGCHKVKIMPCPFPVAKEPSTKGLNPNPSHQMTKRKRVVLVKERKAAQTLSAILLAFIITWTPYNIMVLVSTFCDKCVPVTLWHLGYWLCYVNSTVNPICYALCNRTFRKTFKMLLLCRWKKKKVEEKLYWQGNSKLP
row,Compound,activation
1,Nc1c(C(=O)c2cccs2)sc2nsc(SCCN3CCCCC3)c12,121% (active)
2,C=CC[n+]1c(-c2ccc(C)cc2)csc1NNC(=O)Nc1ccccc1,0.82% (inactive)
3,Clc1ccc(C2=CSC3=Nc4cccc5cccc(c45)N23)cc1,-0.82% (inactive)
4,Nc1ccn(C2CC(O)C(CO)O2)c(=O)n1 (stereo not given),10.7% (inactive)
5,Cc1cc(NC(=O)Nc2ccccc2[N+](=O)[O-])no1,-2.19% (inactive)
6,Cc1ccc(CNC(=O)c2cccc3c2C(=O)c2ccc(N4CCC(C)CC4)cc2S3(=O)=O)cc1,4.93% (inactive)
7,Nc1ccc2c(c1)C(=Cc1cccnc1)c1ccccc1-2,-7.37% (inactive)
8,COc1cc(/C=C2/SC(=S)N(Cc3ccccc3)C2=O)cc(OC)c1O,24.1% (active)
9,CCn1cc(C(=O)NCC2COc3ccccc3O2)c2cc(OC)c(OC)cc2c1=O (stereo not given),1.23% (inactive)
10,C=CCNc1nnc(SCC(=O)N2CCCCC2)c2ccccc12,-0.35% (inactive)
11,Cc1ccccc1C(=O)NCCN=C1NS(=O)(=O)c2ccccc21,-1.12% (inactive)
12,CNC(=O)C1CN(C(=O)c2cccc(S(=O)(=O)N3CCc4ccccc43)c2)c2ccccc2O1 (stereo not given),2.34% (inactive)
13,CC(=O)OC(C)C[N+](C)(C)C (stereo not given),99.8% (active)
14,COc1ccc(NS(=O)(=O)c2ccc(C)c(C(=O)NNC(=O)c3csc(N4CCOCC4)n3)c2)cc1,-2.51% (inactive)
15,COc1ccc(OC)c(CN2C(=O)CCC2(C)c2nnnn2Cc2ccccc2)c1 (stereo not given),2.06% (inactive)
16,Cc1nnc(SCC(=O)Nc2ncc3c(n2)CC(C)(C)CC3=O)s1,-1.69% (inactive)
17,c1ccc2c(c1)OCC(CNc1ncnc3nc[nH]c13)O2 (stereo not given),108% (active)
18,O=C(/C=C/Nc1ccc(S(=O)(=O)Nc2cnc3ccccc3n2)cc1)c1cccnc1,-3.4% (inactive)
19,CCC(C)C1(C2CCCC2)NC(=O)NC1=O (stereo not given),-2.24% (inactive)
20,O=C(CCCN=C1NS(=O)(=O)c2ccccc21)OCC(=O)c1ccc(F)c(F)c1,37.2% (active)
21,CC(C)C[C@H]1CNC(=S)N1C[C@H]1CCCN1C[C@H](Cc1ccc(O)cc1)N1C[C@H](Cc2ccc(O)cc2)N(CC2CCCCC2)C1=S,-1.54% (inactive)
22,CCN(CC)c1ccc(NC(=O)CN2C(=O)NC3(CCc4ccccc43)C2=O)cc1 (stereo not given),2.57% (inactive)
23,Cc1c(C(=O)NCc2ccc(C#N)cc2)sc(=O)n1Cc1ccc(C(=O)N(C)C)cc1,0.99% (inactive)
24,COC(=O)c1sc(N)c(C(=O)OC)c1COC(=O)CNS(=O)(=O)c1ccc(C)cc1,1.46% (inactive)
25,CCOC(=O)c1cnc(SC)nc1Sc1ccc(Cl)cc1Cl,-3.12% (inactive)
